Assay results from the supplement of paper PMC3545927.
The other results are listed elsewhere or left out. The hit rate among all sequences tested is not known here.

Target: furin, P09958
Assay: furin cleavage Z-score vs untreated control; higher = more cleavage, active = 3.5 or more, inactive = 1 or less, 8 variable residues between constant flanks
Method: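 Multiplexed peptide-cDNA fusion cleavage assay. 8-mer variable peptides flanked by constant Cys-Ala (N-term) and Ala-Gly-Asn-Ala-Ser-Ala-Ser-Ala (C-term) and conjugated to a cDNA oligonucleotide were bead-immobilised via the N-terminus. They were treated with purified furin at a 1:10 enzyme:substrate ratio in 50 mM HEPES pH 7.5, 1 mM CaCl2, 100 mM NaCl for 7.5, 15 or 30 min. Released cDNA was counted by next-generation sequencing, and log counts versus no-furin controls were lowess-adjusted and converted to robust Z-scores.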

furin, P09958, sequence (P09958 whole entry): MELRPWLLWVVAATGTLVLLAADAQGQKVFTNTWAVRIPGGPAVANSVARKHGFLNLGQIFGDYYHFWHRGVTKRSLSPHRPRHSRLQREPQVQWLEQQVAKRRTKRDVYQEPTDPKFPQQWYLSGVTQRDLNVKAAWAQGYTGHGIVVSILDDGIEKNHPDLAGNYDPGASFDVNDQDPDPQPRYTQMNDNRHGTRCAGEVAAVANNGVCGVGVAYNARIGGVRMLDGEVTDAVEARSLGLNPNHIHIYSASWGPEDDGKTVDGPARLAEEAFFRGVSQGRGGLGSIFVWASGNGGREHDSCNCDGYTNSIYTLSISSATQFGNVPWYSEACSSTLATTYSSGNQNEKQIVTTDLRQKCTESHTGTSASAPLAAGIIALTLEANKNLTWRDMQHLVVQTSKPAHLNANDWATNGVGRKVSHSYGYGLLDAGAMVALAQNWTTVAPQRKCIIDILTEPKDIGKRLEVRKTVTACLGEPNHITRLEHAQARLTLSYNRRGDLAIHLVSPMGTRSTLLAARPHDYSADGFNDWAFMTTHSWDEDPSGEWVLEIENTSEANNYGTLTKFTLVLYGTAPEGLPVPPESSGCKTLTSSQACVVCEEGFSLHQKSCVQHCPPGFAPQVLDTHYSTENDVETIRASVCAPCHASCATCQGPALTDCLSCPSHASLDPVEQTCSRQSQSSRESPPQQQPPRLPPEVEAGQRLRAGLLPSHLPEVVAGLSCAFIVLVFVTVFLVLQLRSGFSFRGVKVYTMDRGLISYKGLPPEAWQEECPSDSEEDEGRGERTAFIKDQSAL

In the case of CADGPDGPEEAGNASASA [CS6], the “furin cleavage Z-score” value (7.5 min) is reported as -0.625 (inactive), the “furin cleavage Z-score” value (15 min) is reported as -0.697 (inactive) and the “furin cleavage Z-score” value (30 min) is reported as 0.000165 (inactive).

In the case of CAVSVIPTSGAGNASASA [HC872], the “furin cleavage Z-score” value (7.5 min) is reported as -1.15 (inactive), the “furin cleavage Z-score” value (15 min) is reported as -1.43 (inactive) and the “furin cleavage Z-score” value (30 min) is reported as -0.759 (inactive).

With CALALLSCLTAGNASASA [HC250] the “furin cleavage Z-score” value (7.5 min) was 0.23 (inactive), the “furin cleavage Z-score” value (15 min) was 0.192 (inactive) and the “furin cleavage Z-score” value (30 min) was 0.0802 (inactive).

CAASIRHARFAGNASASA [FS-580] was tested, and the “furin cleavage Z-score” value (7.5 min) was 4.24 (active), the “furin cleavage Z-score” value (15 min) was 6.42 (active) and the “furin cleavage Z-score” value (30 min) was 7.16 (active).

With CAASPRVARFAGNASASA [FS-1586] the “furin cleavage Z-score” value (7.5 min) was 7.18 (active), the “furin cleavage Z-score” value (15 min) was 7.05 (active) and the “furin cleavage Z-score” value (30 min) was 9.24 (active).

For CAASHRSTRFAGNASASA [FS-1309], the “furin cleavage Z-score” value (7.5 min) was 0.749 (inactive), the “furin cleavage Z-score” value (15 min) was 3.07 and the “furin cleavage Z-score” value (30 min) was 5.05 (active).

For CASCQRRTRFAGNASASA [FS-379], the “furin cleavage Z-score” value (7.5 min) was -0.682 (inactive), the “furin cleavage Z-score” value (15 min) was 1.81 and the “furin cleavage Z-score” value (30 min) was 2.4.

With CADAAARVTAAGNASASA [HC1130] the “furin cleavage Z-score” value (7.5 min) was -0.857 (inactive), the “furin cleavage Z-score” value (15 min) was -0.374 (inactive) and the “furin cleavage Z-score” value (30 min) was -0.0041 (inactive).

For CADAARVARFAGNASASA [FS-220], the “furin cleavage Z-score” value (7.5 min) was 1.88, the “furin cleavage Z-score” value (15 min) was 3.12 and the “furin cleavage Z-score” value (30 min) was 3.56 (active).

CAAGHAVGIFAGNASASA [HC747] was tested, and the “furin cleavage Z-score” value (7.5 min) was 0.991 (inactive), the “furin cleavage Z-score” value (15 min) was -0.922 (inactive) and the “furin cleavage Z-score” value (30 min) was -0.149 (inactive).

For CAEVTCHRPSAGNASASA [HC2358], the “furin cleavage Z-score” value (7.5 min) was 0.503 (inactive), the “furin cleavage Z-score” value (15 min) was 1.09 and the “furin cleavage Z-score” value (30 min) was -0.419 (inactive).

With CASTPCSCHLAGNASASA [HC2540] the “furin cleavage Z-score” value (7.5 min) was -2.32 (inactive), the “furin cleavage Z-score” value (15 min) was -0.121 (inactive) and the “furin cleavage Z-score” value (30 min) was -0.978 (inactive).

CAVVCCSMPYAGNASASA [HC2079] was tested, and the “furin cleavage Z-score” value (7.5 min) was 1.07, the “furin cleavage Z-score” value (15 min) was 1.5 and the “furin cleavage Z-score” value (30 min) was 0.76 (inactive).

In the case of CAMEECSQHRAGNASASA [HC1773], the “furin cleavage Z-score” value (7.5 min) is reported as 0.467 (inactive), the “furin cleavage Z-score” value (15 min) is reported as 0.921 (inactive) and the “furin cleavage Z-score” value (30 min) is reported as 2.83.

CAAQQTRGLLAGNASASA [HC677] was tested, and the “furin cleavage Z-score” value (7.5 min) was -1.39 (inactive), the “furin cleavage Z-score” value (15 min) was -0.431 (inactive) and the “furin cleavage Z-score” value (30 min) was 0.105 (inactive).

For CAIKARAACRAGNASASA [HC1519], the “furin cleavage Z-score” value (7.5 min) was 0.264 (inactive), the “furin cleavage Z-score” value (15 min) was -0.0832 (inactive) and the “furin cleavage Z-score” value (30 min) was 0.862 (inactive).

For CARRARASDRAGNASASA [FS-2176], the “furin cleavage Z-score” value (7.5 min) was 3.3, the “furin cleavage Z-score” value (15 min) was 2.19 and the “furin cleavage Z-score” value (30 min) was 4.92 (active).

With CARRARQARRAGNASASA [FS-1071] the “furin cleavage Z-score” value (7.5 min) was -0.692 (inactive), the “furin cleavage Z-score” value (15 min) was 0.798 (inactive) and the “furin cleavage Z-score” value (30 min) was 2.53.

With CAPRARAARRAGNASASA [FS-1550] the “furin cleavage Z-score” value (7.5 min) was 4.8 (active), the “furin cleavage Z-score” value (15 min) was 6.53 (active) and the “furin cleavage Z-score” value (30 min) was 7.08 (active).

With CASLRAFTEAAGNASASA [HC1538] the “furin cleavage Z-score” value (7.5 min) was -0.614 (inactive), the “furin cleavage Z-score” value (15 min) was -1.13 (inactive) and the “furin cleavage Z-score” value (30 min) was 0.282 (inactive).

In the case of CAGLSRHRRIAGNASASA [FS-1329], the “furin cleavage Z-score” value (7.5 min) is reported as 4.21 (active), the “furin cleavage Z-score” value (15 min) is reported as 4.36 (active) and the “furin cleavage Z-score” value (30 min) is reported as 4.6 (active).

With CAVGSKQRRIAGNASASA [FS-631] the “furin cleavage Z-score” value (7.5 min) was -0.93 (inactive), the “furin cleavage Z-score” value (15 min) was -0.511 (inactive) and the “furin cleavage Z-score” value (30 min) was -0.419 (inactive).

In the case of CALYNRTRRIAGNASASA [FS-61], the “furin cleavage Z-score” value (7.5 min) is reported as -0.475 (inactive), the “furin cleavage Z-score” value (15 min) is reported as 0.0321 (inactive) and the “furin cleavage Z-score” value (30 min) is reported as 0.723 (inactive).

With CAEINRPRRIAGNASASA [FS-156] the “furin cleavage Z-score” value (7.5 min) was 0.686 (inactive), the “furin cleavage Z-score” value (15 min) was -0.166 (inactive) and the “furin cleavage Z-score” value (30 min) was 0.217 (inactive).

For CAYLARNARIAGNASASA [FS-319], the “furin cleavage Z-score” value (7.5 min) was -0.614 (inactive), the “furin cleavage Z-score” value (15 min) was -1.5 (inactive) and the “furin cleavage Z-score” value (30 min) was 0.218 (inactive).

With CASLVRNRRIAGNASASA [FS-626] the “furin cleavage Z-score” value (7.5 min) was 3.81 (active), the “furin cleavage Z-score” value (15 min) was 7.06 (active) and the “furin cleavage Z-score” value (30 min) was 7.84 (active).

CATLGRHRRIAGNASASA [FS-305] was tested, and the “furin cleavage Z-score” value (7.5 min) was 0.637 (inactive), the “furin cleavage Z-score” value (15 min) was 4.75 (active) and the “furin cleavage Z-score” value (30 min) was 4.61 (active).

For CANKNRLRRIAGNASASA [FS-696], the “furin cleavage Z-score” value (7.5 min) was 2.17, the “furin cleavage Z-score” value (15 min) was 3.21 and the “furin cleavage Z-score” value (30 min) was 3.66 (active).

In the case of CALSTGCVVIAGNASASA [HC998], the “furin cleavage Z-score” value (7.5 min) is reported as -0.865 (inactive), the “furin cleavage Z-score” value (15 min) is reported as -1.26 (inactive) and the “furin cleavage Z-score” value (30 min) is reported as 1.11.

For CAAAGLQDCTAGNASASA [HC1523], the “furin cleavage Z-score” value (7.5 min) was -0.616 (inactive), the “furin cleavage Z-score” value (15 min) was -1.19 (inactive) and the “furin cleavage Z-score” value (30 min) was -0.342 (inactive).

With CASTHCSAHLAGNASASA [HC2515] the “furin cleavage Z-score” value (7.5 min) was 0.673 (inactive), the “furin cleavage Z-score” value (15 min) was 1.32 and the “furin cleavage Z-score” value (30 min) was -0.709 (inactive).

For CALARRQRRHAGNASASA [FS-266], the “furin cleavage Z-score” value (7.5 min) was 7.59 (active), the “furin cleavage Z-score” value (15 min) was 7.8 (active) and the “furin cleavage Z-score” value (30 min) was 6.43 (active).

For CAASSRWRRHAGNASASA [FS-117], the “furin cleavage Z-score” value (7.5 min) was 6.7 (active), the “furin cleavage Z-score” value (15 min) was 5.67 (active) and the “furin cleavage Z-score” value (30 min) was 5.46 (active).

With CASNSLLRHHAGNASASA [HC1384] the “furin cleavage Z-score” value (7.5 min) was 0.356 (inactive), the “furin cleavage Z-score” value (15 min) was -0.0116 (inactive) and the “furin cleavage Z-score” value (30 min) was 0.517 (inactive).

For CARSYRIVRTAGNASASA [FS-1934], the “furin cleavage Z-score” value (7.5 min) was 5.65 (active), the “furin cleavage Z-score” value (15 min) was 7.17 (active) and the “furin cleavage Z-score” value (30 min) was 7.79 (active).

With CAAVCTRGVAAGNASASA [HC752] the “furin cleavage Z-score” value (7.5 min) was 0.499 (inactive), the “furin cleavage Z-score” value (15 min) was 0.0628 (inactive) and the “furin cleavage Z-score” value (30 min) was 1.04.

CASASRNRRHAGNASASA [FS-1276] was tested, and the “furin cleavage Z-score” value (7.5 min) was 12.5 (active), the “furin cleavage Z-score” value (15 min) was 11.1 (active) and the “furin cleavage Z-score” value (30 min) was 8.5 (active).

For CANIRTGVRTAGNASASA [HC799], the “furin cleavage Z-score” value (7.5 min) was -0.448 (inactive), the “furin cleavage Z-score” value (15 min) was -0.243 (inactive) and the “furin cleavage Z-score” value (30 min) was -0.393 (inactive).

CAASSREIRQAGNASASA [FS-1446] was tested, and the “furin cleavage Z-score” value (7.5 min) was 0.448 (inactive), the “furin cleavage Z-score” value (15 min) was 1.14 and the “furin cleavage Z-score” value (30 min) was 0.453 (inactive).

In the case of CARSYRDSGIAGNASASA [FS-2463], the “furin cleavage Z-score” value (7.5 min) is reported as 0.464 (inactive), the “furin cleavage Z-score” value (15 min) is reported as 1.76 and the “furin cleavage Z-score” value (30 min) is reported as -0.62 (inactive).

With CAREMRALACAGNASASA [FS-2917] the “furin cleavage Z-score” value (7.5 min) was 0.375 (inactive), the “furin cleavage Z-score” value (15 min) was -0.261 (inactive) and the “furin cleavage Z-score” value (30 min) was 0.24 (inactive).

For CATTYCSGSWAGNASASA [HC1869], the “furin cleavage Z-score” value (7.5 min) was -2.31 (inactive), the “furin cleavage Z-score” value (15 min) was -0.739 (inactive) and the “furin cleavage Z-score” value (30 min) was -0.526 (inactive).

In the case of CAGAVYTFYGAGNASASA [HC553], the “furin cleavage Z-score” value (7.5 min) is reported as -0.781 (inactive), the “furin cleavage Z-score” value (15 min) is reported as -1.17 (inactive) and the “furin cleavage Z-score” value (30 min) is reported as -0.823 (inactive).
